Source: PubChem BioAssay (NCI)
This is part of a sample that, as a whole, favours compounds with a hit. Of some 83,000 tested, about 20% had one in any assay.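 Interpretation: 100, growth as untreated; towards 0, rising growth inhibition; 0, no net growth; 0 to -100, cell death. Compounds scoring below 10 were considered active.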 Unmarked numbers belong to inactive results. Activity calls are given as the source filed them.

These molecules were tested on MCF7 breast (assay: NCI-60 one-dose screen, 48 h (100 = growth as untreated, 0 = no growth, -100 = all killed)). Conditions: 10 µM.

Row | SMILES | growth
1 | CN(C)CCC1(c2ccccc2)CCN(C)C1=O (stereo unspecified) | 106%
2 | COc1ccc(/C=C/c2nnc(/C=C/c3ccc(OC)c(OC)c3)o2)cc1OC | 22.8%
3 | CN(C)c1ccc(/C=N/NC(=O)c2ccccc2Nc2cccc(C(F)(F)F)c2)cc1 | 92.5%
4 | CN(C)CCOc1ccc(-c2nc3sccn3c2-c2ccnc(S(C)(=O)=O)n2)cc1 | 90.2%
5 | COc1ccc(CCN2CCC(Nc3nc4ccccc4n3Cc3ccc(F)cc3)CC2)cc1 | -53.6% (active)
6 | O=C(CN(C1CCCCC1)C1CCCCC1)Nc1ccc(S(=O)(=O)c2ccc(NC(=O)CN(C3CCCCC3)C3CCCCC3)cc2)cc1 | -40.7% (active)
7 | COc1ccc2nc(-c3ccc(Cl)cc3)cc(-c3nnc(SC/C(=N\O)c4ccccc4)n3-c3ccccc3)c2c1 | 69.3%
8 | Cc1cc(CSc2ccccc2C(=O)N2CC=C(c3ccccc3)CC2)on1 | 94.9%
9 | CCOC(=O)c1cc(C(=O)c2cc(OC)c(OC)c(OC)c2)n2nc(C)ccc12 | 21.6%
10 | O=C(O)c1ccc(-n2cc(CNc3ccc(Cl)cc3)c(-c3ccccc3)n2)cc1 | 87.4%
11 | CNC(=O)c1cc(Oc2ccc3c(c2)sc2nc(-c4ccc(N)cc4)cn23)ccn1 | 20.2%
12 | Nc1ccc(CC[C@H]2CCC/C=C/[C@@H]3C[C@H](O)C[C@H]3[C@H](O)/C=C/C(=O)O2)cc1 | -44.7% (active)
13 | CNC(=O)c1cn(C2CC2)c2cc(N3CCN(C(=O)c4cc(OC)c(OC)c(OC)c4)CC3)c(F)cc2c1=O | 94.3%
14 | CN1CCN(C2=Nc3ccccc3Oc3ccc(Cl)cc32)CC1 | 97.4%
15 | COc1ccc(Cc2cnc(N)nc2N)cc1OC | 100%
16 | COc1ccc(C(c2ccc(OCCN(C)C)cc2)c2cc3ccccc3c3ccccc23)cc1 (stereo unspecified) | 2.13% (active)
17 | O=C(N/N=C/c1ccc(Cl)cc1)c1ccccc1Nc1cccc(C(F)(F)F)c1 | 85.2%
18 | CC(=O)O[C@@]12CO[C@@H]1C[C@H](O)[C@@]1(C)C(=O)[C@H](O)C3=C(C)[C@@H](OC(=O)[C@H](O)[C@@H](NC(=O)OC(C)(C)C)c4ccccc4)C[C@@](O)([C@@H](OC(=O)c4ccccc4)C12)C3(C)C (stereo partly specified) | 16.1%
19 | CS(=O)(=O)c1nccc(-c2c(-c3cccc(OCCc4ccccc4)c3)nc3sccn23)n1 | 69.2%
20 | C(=N\Nc1ncnc2sc3c(c12)CCNC3)/c1cccc2ccccc12 | 37.8%
21 | CNS(=O)(=O)Oc1ccc(-c2sc3cc(OS(=O)(=O)NC)ccc3c2C(=O)c2ccc(OCCN3CCCCC3)cc2)cc1 | 30.5%
22 | CCCCC/C=C/C/C=C/CCCCCCCC1=NC(C)(C)CN1C(C)C | -16.4% (active)
23 | C#C[C@]1(O)CCC2C3CCc4cc(OC5CCCC5)ccc4C3CC[C@@]21C (stereo partly specified) | 74.3%
24 | O=C(N/N=C/c1c(Cl)cccc1Cl)c1ccccc1Nc1cccc(C(F)(F)F)c1 | 94.7%
25 | COc1cccc(-c2nc3sccn3c2-c2cccc(S(C)(=O)=O)c2)c1 | 79.6%
26 | CC(=O)Nc1ccc(S(=O)(=O)c2ccnc3cc(Cl)ccc23)cc1 | 57.8%

What follows are molecules tested on HCT-116 colon in the same assay as above. Conditions: 10 µM.

Row | SMILES | growth
27 | NS(=O)(=O)Oc1ccc(NC(=O)C2CCCCCC2)cc1 | 105%
28 | O=C(CSc1nnc(-c2cccnc2SCc2ccccc2)o1)Nc1nc(Cl)cc(Cl)n1 | 97.3%
29 | O=C1/C=C/[C@@H](O)[C@@H]2C[C@@H](O)C[C@H]2/C=C/CCC[C@H](CCc2ccc(NC(=S)Nc3ccc4c(c3)C(=O)OC43c4ccc(O)cc4Oc4cc(O)ccc43)cc2)O1 | -37.2% (active)
30 | O=C(CCl)Nc1ccc(Cc2ccc(NC(=O)CCl)cc2)cc1 | -56.8% (active)
31 | Cc1cc(Cl)ccc1Nc1nc(C(F)(F)F)ccc1C(=O)N/N=C/c1c(Cl)cccc1Cl | 1.5% (active)
32 | COc1ccc2c(c1)C(=O)/C(=C/c1ccc([N+](=O)[O-])o1)O2 | -44.9% (active)
33 | S=C(SSC(=S)N(c1ccccc1)c1ccccc1)N(c1ccccc1)c1ccccc1 | 100%
34 | CC(C)=CCC/C(C)=C/CC/C(C)=C/CC/C=C(\C)CC/C=C(\C)CCC(=O)Nc1ccn(C2OC(CO)C(O)C2(F)F)c(=O)n1 (stereo unspecified) | 20.3%
35 | c1ccc(/C(=N\Nc2ccc3ccccc3n2)c2ccccn2)cc1 | 9.03% (active)
36 | c1ccc(CSc2ncccc2-c2nnc(SCCN3CCOCC3)o2)cc1 | 108%
37 | CN(C)c1ncnc2c1nnn2C1OC(CO)C(O)C1O (stereo unspecified) | 17.2%
38 | COc1ccccc1/C=N\N/C(N)=N\N=C\c1ccccc1OC | 5.25% (active)
39 | COc1cc(/C=C/c2cc(/C=C/c3ccc(O)c(OC)c3)nc(N)n2)ccc1O | 0.331% (active)
40 | O=C(/C=C/c1cccc(B(O)O)c1)c1cccc(B(O)O)c1 | -88.3% (active)
41 | CN(C)CCC1(c2ccccc2)CCN(C)C1=O (stereo unspecified) | 110%
42 | COc1ccc(/C=C/c2nnc(/C=C/c3ccc(OC)c(OC)c3)o2)cc1OC | 4.83% (active)
43 | CN(C)c1ccc(/C=N/NC(=O)c2ccccc2Nc2cccc(C(F)(F)F)c2)cc1 | 75.1%
44 | CN(C)CCOc1ccc(-c2nc3sccn3c2-c2ccnc(S(C)(=O)=O)n2)cc1 | 98.1%
45 | COc1ccc(CCN2CCC(Nc3nc4ccccc4n3Cc3ccc(F)cc3)CC2)cc1 | -39.4% (active)
46 | O=C(CN(C1CCCCC1)C1CCCCC1)Nc1ccc(S(=O)(=O)c2ccc(NC(=O)CN(C3CCCCC3)C3CCCCC3)cc2)cc1 | -86.3% (active)

Row | SMILES | growth
47 | COc1ccc2nc(-c3ccc(Cl)cc3)cc(-c3nnc(SC/C(=N\O)c4ccccc4)n3-c3ccccc3)c2c1 | 67.9%
48 | Cc1cc(CSc2ccccc2C(=O)N2CC=C(c3ccccc3)CC2)on1 | 93.1%
49 | CCOC(=O)c1cc(C(=O)c2cc(OC)c(OC)c(OC)c2)n2nc(C)ccc12 | 14.7%
50 | O=C(O)c1ccc(-n2cc(CNc3ccc(Cl)cc3)c(-c3ccccc3)n2)cc1 | 85.9%
51 | CNC(=O)c1cc(Oc2ccc3c(c2)sc2nc(-c4ccc(N)cc4)cn23)ccn1 | 6.01% (active)
52 | Nc1ccc(CC[C@H]2CCC/C=C/[C@@H]3C[C@H](O)C[C@H]3[C@H](O)/C=C/C(=O)O2)cc1 | -73.7% (active)
53 | CNC(=O)c1cn(C2CC2)c2cc(N3CCN(C(=O)c4cc(OC)c(OC)c(OC)c4)CC3)c(F)cc2c1=O | 103%
54 | CN1CCN(C2=Nc3ccccc3Oc3ccc(Cl)cc32)CC1 | 92.4%
55 | COc1ccc(Cc2cnc(N)nc2N)cc1OC | 99.8%
56 | COc1ccc(C(c2ccc(OCCN(C)C)cc2)c2cc3ccccc3c3ccccc23)cc1 (stereo unspecified) | -75% (active)
57 | O=C(N/N=C/c1ccc(Cl)cc1)c1ccccc1Nc1cccc(C(F)(F)F)c1 | 66.1%
58 | CC(=O)O[C@@]12CO[C@@H]1C[C@H](O)[C@@]1(C)C(=O)[C@H](O)C3=C(C)[C@@H](OC(=O)[C@H](O)[C@@H](NC(=O)OC(C)(C)C)c4ccccc4)C[C@@](O)([C@@H](OC(=O)c4ccccc4)C12)C3(C)C (stereo partly specified) | 34.6%
59 | CS(=O)(=O)c1nccc(-c2c(-c3cccc(OCCc4ccccc4)c3)nc3sccn23)n1 | 83.9%
60 | C(=N\Nc1ncnc2sc3c(c12)CCNC3)/c1cccc2ccccc12 | 8.77% (active)
61 | CNS(=O)(=O)Oc1ccc(-c2sc3cc(OS(=O)(=O)NC)ccc3c2C(=O)c2ccc(OCCN3CCCCC3)cc2)cc1 | 33.4%
62 | CCCCC/C=C/C/C=C/CCCCCCCC1=NC(C)(C)CN1C(C)C | -36.8% (active)
63 | C#C[C@]1(O)CCC2C3CCc4cc(OC5CCCC5)ccc4C3CC[C@@]21C (stereo partly specified) | 68.6%
64 | O=C(N/N=C/c1c(Cl)cccc1Cl)c1ccccc1Nc1cccc(C(F)(F)F)c1 | 93.1%
65 | COc1cccc(-c2nc3sccn3c2-c2cccc(S(C)(=O)=O)c2)c1 | 104%
66 | CC(=O)Nc1ccc(S(=O)(=O)c2ccnc3cc(Cl)ccc23)cc1 | 78.7%
